Experimental data taken from PubChem BioAssay (NCATS).
Results filed as inconclusive are left out. Calls of active or inactive are those of the source. The call rests on the fitted dose curve; in most records, active means well fitted curve in the direction sought with a large enough effect; inconclusive means small, poorly fitted or top-dose-only effect, or another doubt; inactive means no such curve, though single readings can be large; an effect the other way counts as inactive or inconclusive. Where a SMILES comes first, the peptide text is derived from it.

Assays:
HEK293T [1] = experiment: qHTS assay to identify novel small-molecules to repurpose for Merkel cell carcinoma treatment (AID 1296009); conditions: MCC and control cell lines, CellTiter-Glo viability, 72 h; at 44.8 µM (top of the series) unless noted; further: nearly all actives have a fitted effect of over 60% in size
Procedure, shortened: (§1)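 72 hr, 37 degree celsius; NPC 8-pt / MIPE 11-pt dose response; compound pinned in DMSO; CellTiter-Glo, 10 min RT, luminescence; normalized to no-cell and DMSO controls.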

C33A = experiment: Primary qHTS to identify gynecologic anti-cancer compounds using libraries of approved drugs and bioactive compounds (AID 1345084); conditions: Gynecologic cancer cell panel viability, ATPlite luminescence, 48 h; series mostly up to 57.5 µM; further: on the % scale 0 is the no-effect control and ±100 the full control effect; nearly all actives have a fitted effect of over 55% in size
Procedure, shortened: (§2)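 Cell viability after 48 h drug treatment, ATPlite luminescence readout; five doses.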

CAOV3 = experiment: as above; conditions: Gynecologic cancer cell panel viability, ATPlite luminescence, 48 h; series mostly up to 57.5 µM
Procedure, shortened: as §2

Es-2 = experiment: as above; conditions: Gynecologic cancer cell panel viability, ATPlite luminescence, 48 h; series mostly up to 57.5 µM
Procedure, shortened: as §2

HeLa = experiment: as above; conditions: Gynecologic cancer cell panel viability, ATPlite luminescence, 48 h; series mostly up to 57.5 µM
Procedure, shortened: as §2

Hek293T [2] = experiment: as above; conditions: Gynecologic cancer cell panel viability, ATPlite luminescence, 48 h, control line for the selectivity index; series mostly up to 57.5 µM
Procedure, shortened: as §2

JEG-3 = experiment: as above; conditions: Gynecologic cancer cell panel viability, ATPlite luminescence, 48 h; series mostly up to 57.5 µM
Procedure, shortened: as §2

OV90 = experiment: as above; conditions: Gynecologic cancer cell panel viability, ATPlite luminescence, 48 h; series mostly up to 57.5 µM
Procedure, shortened: as §2

PA-1 = experiment: as above; conditions: Gynecologic cancer cell panel viability, ATPlite luminescence, 48 h; series mostly up to 57.5 µM
Procedure, shortened: as §2

SKOV3 = experiment: as above; conditions: Gynecologic cancer cell panel viability, ATPlite luminescence, 48 h; series mostly up to 57.5 µM
Procedure, shortened: as §2

Tov-21-G = experiment: as above; conditions: Gynecologic cancer cell panel viability, ATPlite luminescence, 48 h; series mostly up to 57.5 µM
Procedure, shortened: as §2

Tov112D = experiment: as above; conditions: Gynecologic cancer cell panel viability, ATPlite luminescence, 48 h; series mostly up to 57.5 µM
Procedure, shortened: as §2

CASKI = experiment: as above; conditions: Gynecologic cancer cell panel viability, ATPlite luminescence, 48 h; series mostly up to 57.5 µM
Procedure, shortened: as §2

NIH3T3 = experiment: qHTS assay to identify novel small-molecules to repurpose for Merkel cell carcinoma treatment (AID 1296009); conditions: MCC and control cell lines, CellTiter-Glo viability, 72 h; at 44.8 µM (top of the series) unless noted; further: nearly all actives have a fitted effect of over 60% in size
Procedure, shortened: as §1

CC(=O)NC(Cc1ccccc1)C(=O)NC(C(=O)O)C(C)C (stereo not drawn) (Ac-Phe-Val-OH; configuration not given here)
inactive: outcome (HEK293T [1]) | Potency (C33A) | Potency (CAOV3) | Potency (Es-2) | Potency (HeLa) | Potency (Hek293T [2]) | Potency (JEG-3) | Potency (OV90) | Potency (PA-1) | Potency (SKOV3) | Potency (Tov-21-G) | Potency (Tov112D)

COC(=O)[C@H](Cc1ccc([N+](=O)[O-])cc1)NC(=O)c1cccc2ccccc12
inactive: outcome (HEK293T [1]) | Potency (C33A) | outcome (CASKI) | Potency (Es-2) | Potency (HeLa) | Potency (Hek293T [2]) | Potency (JEG-3) | Potency (OV90) | Potency (PA-1) | Potency (Tov-21-G) | Potency (Tov112D)

O=C(/C=C/c1ccc(O)cc1)OC[C@H]1O[C@H](O[C@@]2(CO)O[C@@H](CO)[C@H](O)[C@H]2O)[C@H](O)[C@@H](O)[C@@H]1O
inactive: outcome (HEK293T [1]) inactive [at 17.4 µM] | Potency (C33A) | outcome (CASKI) | Potency (Es-2) | Potency (HeLa) | Potency (Hek293T [2]) | Potency (JEG-3) | Potency (OV90) | Potency (PA-1) | Potency (Tov-21-G) | Potency (Tov112D)

CN1CCc2cc(Cl)c(O)cc2[C@@H](c2cccc3c2OCC3)C1
inactive: outcome (NIH3T3) | Potency (C33A) | Potency (CAOV3) | outcome (CASKI) | Potency (Es-2) | Potency (HeLa) | Potency (Hek293T [2]) | Potency (JEG-3) | Potency (OV90) | Potency (PA-1) | Potency (SKOV3) | Potency (Tov-21-G) | Potency (Tov112D)

COc1cc(Cc2cnc(N)nc2N)c(C(C)C)cc1OC
inactive: outcome (HEK293T [1]) | Potency (C33A) | Potency (CAOV3) | outcome (CASKI) | Potency (Es-2) | Potency (HeLa) | Potency (Hek293T [2]) | Potency (JEG-3) | Potency (PA-1) | Potency (SKOV3) | Potency (Tov-21-G) | Potency (Tov112D)

C/C=C(/C)C(=O)OC1C(OC(C)=O)C23C(O)OC4(CCC5C6(C)CCC(OC7OC(C(=O)O)C(O)C(OC8OC(CO)C(O)C(O)C8OC8OC(C)C(O)C(O)C8OC8OCC(O)C(O)C8O)C7OC7OC(CO)C(O)C(O)C7O)C(C)(C)C6CCC5(C)C4(C)CC2OC(C)=O)C3CC1(C)C (stereo unspecified)
inactive: outcome (HEK293T [1]) inactive [at 9.27 µM] | activity change, negative = cytotoxicity (C33A) 8.72% [at 6.55 µM] | activity change, negative = cytotoxicity (CASKI) 1.53% [at 6.55 µM] | activity change, negative = cytotoxicity (Es-2) 1.17% [at 6.55 µM] | activity change, negative = cytotoxicity (HeLa) -3.79% [at 6.55 µM] | activity change, negative = cytotoxicity (Hek293T [2]) -2.54% [at 6.55 µM] | activity change, negative = cytotoxicity (JEG-3) 2.12% [at 6.55 µM] | activity change, negative = cytotoxicity (OV90) 3.74% [at 6.55 µM] | activity change, negative = cytotoxicity (PA-1) -0.0173% [at 6.55 µM] | activity change, negative = cytotoxicity (Tov-21-G) -4.78% [at 6.55 µM] | activity change, negative = cytotoxicity (Tov112D) 1.18% [at 6.55 µM]

COC(=O)C1C(O)CCC2CN3CCc4c([nH]c5ccccc45)C3CC21 (stereo unspecified)
inactive: outcome (HEK293T [1]) | Potency (C33A) | Potency (CAOV3) | Potency (Es-2) | Potency (HeLa) | Potency (Hek293T [2]) | Potency (JEG-3) | Potency (OV90) | Potency (PA-1) | Potency (SKOV3) | Potency (Tov-21-G) | Potency (Tov112D)

CC1=C2CC3C(CCC3(C)O)C(C)(O)CC2OC1=O (stereo unspecified)
inactive: outcome (HEK293T [1]) | Potency (C33A) | Potency (CAOV3) | outcome (CASKI) | Potency (Es-2) | Potency (HeLa) | Potency (Hek293T [2]) | Potency (JEG-3) | Potency (SKOV3) | Potency (Tov-21-G) | Potency (Tov112D)

CCOC(=O)C(CCc1ccccc1)NC(C)C(=O)N1Cc2ccccc2CC1C(=O)O (stereo unspecified)
inactive: outcome (NIH3T3) | Potency (C33A) | Potency (CAOV3) | outcome (CASKI) | Potency (Es-2) | Potency (HeLa) | Potency (Hek293T [2]) | Potency (JEG-3) | Potency (OV90) | Potency (PA-1) | Potency (SKOV3) | Potency (Tov-21-G) | Potency (Tov112D)

CC[C@H]1OC(=O)[C@H](C)[C@@H](O[C@H]2C[C@@](C)(OC)[C@@H](O)[C@H](C)O2)C(C)[C@@H](O[C@@H]2O[C@H](C)C[C@H](N(C)C)[C@H]2O)[C@](C)(O)C[C@@H](C)CN(C)[C@H](C)[C@@H](O)[C@]1(C)O (stereo partly specified)
inactive: outcome (NIH3T3) | Potency (C33A) | Potency (CAOV3) | outcome (CASKI) | Potency (Es-2) | Potency (HeLa) | Potency (Hek293T [2]) | Potency (JEG-3) | Potency (OV90) | Potency (PA-1) | Potency (SKOV3) | Potency (Tov-21-G) | Potency (Tov112D)

CC(C/C=C/C(C)(C)O)C1CCC(C)(O)C(O)C1 (stereo unspecified)
inactive: outcome (NIH3T3) | Potency (C33A) | Potency (CAOV3) | outcome (CASKI) | Potency (Es-2) | Potency (HeLa) | Potency (Hek293T [2]) | Potency (JEG-3) | Potency (OV90) | Potency (PA-1) | Potency (SKOV3) | Potency (Tov-21-G) | Potency (Tov112D)

COc1cc(C(CO)CO[C@@H]2O[C@H](CO)[C@@H](O)[C@H](O)[C@H]2O)ccc1O (stereo partly specified)
inactive: outcome (HEK293T [1]) | Potency (C33A) | Potency (Es-2) | Potency (HeLa) | Potency (Hek293T [2]) | Potency (JEG-3) | Potency (OV90) | Potency (PA-1) | Potency (SKOV3) | Potency (Tov-21-G) | Potency (Tov112D)

c1ccc2c(Nc3nnc(-c4ccncc4)s3)cccc2c1
inactive: outcome (HEK293T [1]) | Potency (C33A) | Potency (CAOV3) | outcome (CASKI) | Potency (Es-2) | Potency (HeLa) | Potency (JEG-3) | Potency (PA-1) | Potency (Tov112D)

C/C=C(\C)C(=O)OC[C@H]1O[C@@H](O[C@H]2[C@@H](O[C@H]3O[C@H](COC(=O)/C(C)=C/C)[C@@H](O)[C@H](O)[C@H]3O[C@@H]3O[C@H](COC(=O)/C(C)=C/C)[C@@H](O)[C@H](OC(=O)/C(C)=C/C)[C@H]3O)O[C@H](COC(=O)/C(C)=C/C)[C@@H](O)[C@@H]2O)[C@H](O)[C@@H](O)[C@@H]1O
inactive: outcome (NIH3T3) inactive [at 9.27 µM] | activity change, negative = cytotoxicity (C33A) -2.71% [at 11.6 µM] | activity change, negative = cytotoxicity (CAOV3) -1.73% [at 11.6 µM] | activity change, negative = cytotoxicity (CASKI) 3.51% [at 11.6 µM] | activity change, negative = cytotoxicity (Es-2) 2.21% [at 11.6 µM] | activity change, negative = cytotoxicity (HeLa) -5.02% [at 11.6 µM] | activity change, negative = cytotoxicity (Hek293T [2]) -12.9% [at 11.6 µM] | activity change, negative = cytotoxicity (JEG-3) -4.46% [at 11.6 µM] | activity change, negative = cytotoxicity (OV90) -7.83% [at 11.6 µM] | activity change, negative = cytotoxicity (PA-1) 0.401% [at 11.6 µM] | activity change, negative = cytotoxicity (SKOV3) -1.49% [at 11.6 µM] | activity change, negative = cytotoxicity (Tov-21-G) -1.7% [at 11.6 µM] | activity change, negative = cytotoxicity (Tov112D) 6.68% [at 11.6 µM]

C/C(=C\CCC(C)C1CC(O)C2(C)C3CCC4C(C)(C)C(OC5OCC(O)C(O)C5O)CCC45CC35CC(O)C12C)C(=O)O (stereo unspecified)
inactive: outcome (NIH3T3) inactive [at 17.4 µM] | Potency (C33A) | Potency (CAOV3) | outcome (CASKI) | Potency (Es-2) | Potency (HeLa) | Potency (Hek293T [2]) | Potency (JEG-3) | Potency (OV90) | Potency (PA-1) | Potency (SKOV3) | Potency (Tov-21-G) | Potency (Tov112D)

C[C@]12CCC[C@](C)(C(=O)O)C1CCC13CC(CO)C(CCC12)C3 (stereo partly specified)
inactive: outcome (NIH3T3) | Potency (C33A) | Potency (CAOV3) | outcome (CASKI) | Potency (Es-2) | Potency (HeLa) | Potency (Hek293T [2]) | Potency (JEG-3) | Potency (OV90) | Potency (PA-1) | Potency (SKOV3) | Potency (Tov-21-G) | Potency (Tov112D)
